Compounds with a hit are over-represented: about 11% of the library has one in this group of screens.
HPGD block: HPGD (human) dehydrogenase inhibition; P15428; purified HPGD, NADH fluorescence kinetic, PGE2 substrate; Potency, µM, inactives show at the highest dose activity change, negative = inhibition, hits mostly inhibitors; 150,000 tested, 4.3% active; AID 894; also: potency is read from the fitted curve at half-maximal effect
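20 nM HPGD preincubated 15 min at room temperature with compound in 50 mM Tris-HCl pH 8, 0.01% Tween 20. Started with 1 mM NAD+ and 30 uM prostaglandin E2; NADH fluorescence (360/450 nm) read 5 times over 30-s intervals, last minus first.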
PNC inhibitor: blocks assembly of the perinucleolar compartment | 140,000 tested, 3.1% active | activity change (PNC), negative = inhibition, % at 10 µM | PC3M PTB-GFP, PNC prevalence imaging, 16 h; hits give low values;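 active = readout at or below -70, meaning at least 70% loss of cells showing the perinucleolar compartment, a nuclear body marking cancer cells; inconclusive = readout between -30 and a set limit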;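 also: plate controls were DMSO wells for no effect and camptothecin positive control wells for full effect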
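PC3M cells stably expressing PTB-GFP, 750–1000 cells/well, treated 16 h at 37 °C with compound (23 nl of library stock), in duplicate. After paraformaldehyde fixation and Hoechst stain, imaged at 20x; PNC prevalence scored by image analysis.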
ALDH1A1 inh: blocks purified human ALDH1A1 activity. Potency, µM (doses to about 75.3 µM), without a hit: top-dose activity, negative = inhibition, actives largely listed as inhibitors. AID 1030. P00352. Purified ALDH1A1, NADH fluorescence, propionaldehyde substrate. 220,000 tested, 7.3% active;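 also: potency is read from the fitted curve at half-maximal effect; plate controls were no enzyme wells and a reference inhibitor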
Target sequence (P00352 whole entry, looked up): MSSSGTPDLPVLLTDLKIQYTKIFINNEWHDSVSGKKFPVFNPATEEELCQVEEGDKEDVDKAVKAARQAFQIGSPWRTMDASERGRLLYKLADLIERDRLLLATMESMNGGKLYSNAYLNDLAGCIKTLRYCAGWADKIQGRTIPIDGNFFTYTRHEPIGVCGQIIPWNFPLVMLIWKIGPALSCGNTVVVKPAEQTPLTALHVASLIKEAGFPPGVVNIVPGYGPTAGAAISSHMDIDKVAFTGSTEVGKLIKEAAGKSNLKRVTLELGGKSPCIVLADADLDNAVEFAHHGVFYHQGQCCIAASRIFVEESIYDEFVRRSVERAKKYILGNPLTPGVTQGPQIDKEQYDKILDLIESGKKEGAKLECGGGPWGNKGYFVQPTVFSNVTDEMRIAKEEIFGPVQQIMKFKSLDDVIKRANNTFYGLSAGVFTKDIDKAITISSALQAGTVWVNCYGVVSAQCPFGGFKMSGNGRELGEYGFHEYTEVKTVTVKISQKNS
An asterisk follows results filed as active; ? = inconclusive; . = no result shown; ! = a repeat was not active; [ ] = remark or other dose. Unless noted, calls follow the shape of the dose curve; as a rule, active = well fitted inhibition curve with a large enough effect (not every such curve was filed as active); inconclusive = small, poorly fitted or top-dose-only effect, or another doubt; inactive = no such curve, though single readings can be large or run the other way. Unless noted, % is scaled to controls: 0 for no effect and ±100 for the full control effect.

SMILES	HPGD block	PNC inhibitor	ALDH1A1 inh
CN=c1scc(-c2ccco2)n1/N=C/c1ccc(O)c(O)c1	.	.	28µM*
Cc1cccc(NC(=O)CN2C(=O)S/C(=C\c3ccc(-c4cccc(C(=O)O)c4C)o3)C2=O)c1	.	.	-10%
CCOC(=O)/C(C#N)=C/c1ccc(OC(=O)c2ccco2)c(OCC)c1	.	-27	?
Cc1sc2nc(-c3ccccc3)[nH]c(=O)c2c1-c1ccccc1	?	71	?
Cc1ccc(C(=O)c2c(NC(=O)c3cccnc3)sc3c2CCCC3)cc1	-10%	17	-14%
COC(=O)c1ccc(COc2ccc(/C=N/O)cc2)o1	.	.	7%
O=C(Nc1ccccc1)N1C2CCC1CC(O)(c1cccnc1)C2 (stereo not drawn)	-8%	?	-11%
Cc1cc(C)cc(NC(=O)c2nnn(Cc3cc(C)ccc3C)c2N)c1	-15%	-5	0%
O=C1C2C(C(=O)N1c1ccccc1)N1CCCN1C2c1ccccc1 (stereo not drawn)	.	.	1%
CC(C)N(Cc1nc(-c2ccccc2)no1)C(=O)c1ccc(Br)o1	-15%	-13	10µM*
O=C(C1=C(O)C(=O)N(c2ncccn2)C1c1ccc(Cl)c(Cl)c1)c1ccco1 (stereo not drawn)	?	?	7.9µM*
Cn1c(SCC(=O)NCc2ccccc2)nc2ccccc21	.	-2	?
O=C(Nc1c(-c2ccccc2)nc2ccccn12)c1ccco1	-2%	-82*	-12%
COC(=O)c1cc(=O)nc2scc(C)n12	-7%	26	22µM*
COC(=O)NC(c1cccs1)C(C(C)=O)C(=O)OC (stereo not drawn)	.	.	-5%[13.5 µM]
COCCN(CCOC)Cc1c(C)[nH]c2c(C)c(C)ccc2c1=O	-23%	?	?
O=C(c1ccccc1)c1sc(N2CCCCCC2)nc1-c1ccccc1	-16%	-17	?
Cc1ccc(C)n1-c1ccc(C(=O)NN)s1	.	.	14µM*
O=C1CCCC(O)=C1Sc1ccccc1C(=O)O	.	.	-5%
Cn1cccc1Cc1nnc(SCC(=O)NC2CCCCC2)n1-c1ccc(F)cc1	-8%	-14	20µM*
CCN(CC(=O)NCc1cccs1)C(=O)CCc1c[nH]c2ccccc12	.	.	2%
O=C(CCN1C(=O)C2C3C=CC(C3)C2C1=O)NCCc1ccccc1 (stereo not drawn)	-10%	-93*	?
CCn1c2ccccc2c2cc(NC(=O)COc3ccccc3)ccc21	?	-5	-3%
COc1ccc(-n2c(CNc3ccc(C)cc3)nnc2SCc2ccccc2)cc1	-21%	?	-8%
CC(C)(C)c1nc2scc(-c3cccs3)c2c(=O)o1	?	39	?
SMILES	HPGD block	PNC inhibitor	ALDH1A1 inh
C=CCc1c(C)nc2c(C)cccc2c1SC(=N)N	.	.	-5%
CCOC(=O)C1=NN(C(=O)c2ccc(C)cc2)C(O)(c2ccc(Cl)cc2)C1 (stereo not drawn)	-15%	-14	-5%
Cc1cc(NC(=O)CSc2nc(CC(C)(C)C)nc3c2c(=O)n(C)c(=O)n3C)no1	-9%	-23	10%
CCc1ccccc1OCC(=O)Nc1nc(-c2cccnc2)cs1	.	.	2%
CCSc1nnc(NC(=O)C2CCN(S(=O)(=O)c3c(C)c(C)cc(C)c3C)CC2)s1	-10%	-24	-7%
COC(=O)C/C=C\[C@@H](C)[C@@H](/C=N\O[C@@H]1O[C@H](COC(C)=O)[C@@H](OC(C)=O)[C@H](OC(C)=O)[C@H]1OC(C)=O)NS(=O)(=O)c1ccc(C)cc1	.	.	1%[13.5 µM]
CCOc1cc(/C=C2\CCC/C(=C\c3cc(Cl)c(O)c(OCC)c3)C2=O)cc(Cl)c1O	16µM*	28	2.5µM*
Cc1ccc(-c2nc(-c3cccnc3)sc2CC(=O)Nc2ccc3nc(C)sc3c2)cc1	-9%	?	7%
S=c1[nH]nc(COc2ccccc2)n1Cc1ccccc1	?	51	11µM*
O=C(CO/N=C/c1ccccc1O)N1CCc2ccccc21	-8%	-20	10µM*
CC(=O)O[C@]1(C(C)=O)CC[C@H]2[C@@H]3C[C@H](C)C4=CC(=O)CC[C@]4(C)[C@H]3CC[C@@]21C	-1%	13	32µM*!
Cc1nn(Cc2ccc(C(=O)n3cccn3)o2)c(C)c1Br	-4%	-11	0%
Cc1ccc(C(=O)CSc2n[nH]c(-c3ccco3)n2)cc1C	5µM*	5	?
O=C(NCc1ccco1)NC1CCCCC1	-10%	?	3%
Cc1ccccc1N1C(=O)c2cc(S(N)(=O)=O)c(Cl)cc2N[C@H]1C	-27%	.	?
CC(C)[C@H](NC(=O)c1ccco1)C(=O)OCC(=O)N1CCc2ccccc21	0%	-17	?
Cc1cc(Oc2ccc(=O)n(C)n2)nc(=S)[nH]1	.	.	-4%
COc1cc(C(=S)N2CCCCC2)ccc1OCC(=O)N1CCCC1	-6%	?	22µM*
CC(=S)c1c(C)cc2cc(C)ccn12	-16%	21	?
Cc1ccc(S(=O)(=O)NC(=O)Nc2ncc3c(n2)CC(c2ccco2)CC3=O)cc1 (stereo not drawn)	1%	-97*	?
CC(C)(C)c1ccc(-c2nnc(SCCN3C(=O)c4ccccc4C3=O)o2)cc1	18µM*	37	-15%
CSc1nc(C)cc(OCC#N)n1	-6%	-9	?
CSc1ccccc1C(=O)C1CCCN(C(=O)CCc2cccnc2)C1 (stereo not drawn)	.	.	7%
CN(C)CCNC(=O)C(=O)NCC1OCCCN1S(=O)(=O)c1cccs1 (stereo not drawn)	-10%	-8	5%
O=C(CN1CCN(c2ccc(O)cc2)CC1)NC(c1ccccc1)c1ccccc1	?	3	13µM*
SMILES	HPGD block	PNC inhibitor	ALDH1A1 inh
O=C1Nc2ccccc2C1=Nc1cccc2ncccc12	-8%	.	4%[13.5 µM]
O=C(COc1cccc2cccnc12)N/N=C1\SCC(=O)N1CCc1ccccc1	.	.	-13%
CCOc1ccc(NC(=O)c2c(OC)cccc2OC)cc1	.	.	-3%
CCc1ccc(NC(=O)N(CCOC)C2CCN(C(C)=O)CC2)cc1	0%	-25	-4%
CCC(NS(=O)(=O)c1ccc(C)cc1)C(=O)N1CCN(c2ccccn2)CC1 (stereo not drawn)	-8%	6	6%
Cc1ccc2nsnc2c1NC(=O)COc1ccccc1F	.	.	-5%
CCC(=O)N1N=C(c2cccc(NS(C)(=O)=O)c2)CC1c1cccs1 (stereo not drawn)	-14%	47	4%
CCOc1ccccc1OCCCOc1ccc([N+](=O)[O-])cc1Cl	-6%	-11	?
O=C(CCNS(=O)(=O)c1cccc2nonc12)N1CCN(c2cccc(Cl)c2)CC1	-10%	?	2µM*
CC(=O)c1ccc(N2CCN(C(=S)Nc3ccc(Cl)c(Cl)c3)CC2)cc1	.	.	-2%
O=C(N/N=C\c1ccccn1)C1c2ccccc2Oc2ccccc21	.	.	12%
Cc1cccc(Nc2c([N+](=O)[O-])c(=O)n(C)c3ccccc23)c1	-5%	-2	4%
O=C(O)c1ccc2c(c1)C(=O)N(c1cccc(C(=O)/C=C/c3ccccc3)c1)C2=O	.	.	0.71µM*
Cc1cc([N+](=O)[O-])cc(C)c1OCC(=O)N/N=C/c1ccc(OC(=O)c2ccccc2)cc1	-13%	-100*	-6%
O=c1[nH]ncn1-c1cccc(C(F)(F)F)c1	-10%	-106*	6%
O=C(NC1CCCCC1)C(=S)N1CCOCC1	.	.	24µM*
